Measurements from PubChem BioAssay (EPA / NIEHS).
Records with an inconclusive call do not appear. Calls of active or inactive are those of the source. How the source made its calls, unless noted: active means hit-call score of the fitted dose curve at least 0.9, where 1 is the maximum; inconclusive means response in the unintended direction; inactive means score below 0.9.

Tests used:
[1] = Tanguay_ZF_120hpf_TR_legacy: (Legacy) Oregon State University Tanguay Lab 120 Hour Post-fertilization zebrafish Assay for Touch Response (AID 2283667)
In short: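 5D WT embryos; static exposure to 120 hpf, 28C, sealed/dark; DMSO 0.64% v/v final. TR scored present/absent; dead embryos excluded. Pos ctrl 5uM trimethyltin chloride.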

[2] = read-out: Cytochrome P450 (CYP24A1_1), CYP24A1 (gene 1591); test: LTEA_HepaRG_CYP24A1_1: Life Technologies and Expression Analysis (LTEA) Assay for Cytochrome P450 (CYP24A1_1) using HepaRG (AID 2283671; active means hit-call score of the fitted dose curve at least 0.9, where 1 is the maximum; inactive means score below 0.9); conditions: mRNA level, 48 h; actives raise or lower the signal
In short: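 In this test, gene induction or suppression of CYP24A1 in human HepaRG liver cells is measured by qRT-PCR after 48 h chemical treatment (eight concentrations, maximum 100 uM). Values are fitted bidirectionally relative to DMSO.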

[3] = CCTE_Padilla_ZF_144hpf_TERATOSCORE: (Legacy) CCTE's 144 Hour Post-fertilization zebrafish Assay Teratoscore, Padilla Lab (AID 2283679; active means hit-call score of the fitted dose curve at least 0.9, where 1 is the maximum; inactive means score below 0.9;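 on AC50: zebrafish embryos with chorions exposed by immersion from 6-8 hpf to 5 dpf with daily renewal; teratogenicity score from eye scoring of death hatching and malformations at 144 hpf; higher score means more developmental defects relative to DMSO baseline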)
In short: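 Larvae scored by eye at 144 hpf for death, hatching and malformations after a day in clean Hanks'. Before that, daily-renewed exposure at 80 uM (0.4% DMSO, 26C) from roughly 6-8 hpf through 5 dpf, 4 embryos per chemical.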

[4] = Tanguay_ZF_120hpf_ActivityScore_legacy: (Legacy) Oregon State University Tanguay Lab 120 Hour Post-fertilization zebrafish Assay Score for Activity (AID 2283742);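 on AC50: dechorionated Tropical 5D wild-type zebrafish embryos held singly per well; static exposure from 6 hpf until 120 hpf at 28 °C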
In short: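 Embryos are staged, enzymatically dechorionated at 4 hpf, placed individually at 6 hpf, then held in test chemical (0.64% DMSO) at 28C until 120 hpf. Mortality and malformations are scored by brightfield, with non-mortality endpoints skipped for dead embryos.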

[5] = test system: Thyroperoxidase (TPO), gene 54314; test: CCTE_Simmons_AUR_rTPO: CCTE's Amplex UltraRed Assay for Thyroperoxidase (TPO) Inhibition, Simmons Lab (AID 2283662);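 on AC50: potency for loss of signal meaning inhibition of peroxidase activity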
In short: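 Endpoint is decreased Amplex UltraRed fluorescence after a 30-min, 37C reaction of rat thyroid microsomes with 300 uM H2O2. Eight test concentrations (5 nM–87.5 uM final) in 0.5% DMSO, three biological replicates each.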

[6] = CCTE_Simmons_CellTiterGLO_HEK293T: Viability Assessment in CCTE's Assays for Thyroperoxidase (TPO) Inhibition, Simmons Lab (AID 2283665);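 on AC50: cells exposed to compound for 24 h before readout; actives reduce ATP signal below DMSO vehicle meaning cytotoxicity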
In short: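 Cytotoxicity counter-screen: human HEK293T cells in low-serum (1% FBS) medium receive test chemical, 5 nM to 87.5 uM final, for 24 h; ATP is quantified by luciferase luminescence.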

[7] = CEETOX_H295R_MTT_cell_viability: Viability Assessment in the CeeTox HT-H295R MTT Assay (AID 2283718; active means hit-call score of the fitted dose curve at least 0.9, where 1 is the maximum; inactive means score below 0.9)
In short: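 MTT reduction (0.5 mg/ml, 4 h at 37 C; absorbance at 570 and 650 nm) gave viability as background-corrected percent change versus controls. H295R cells had 48 h forskolin (10 uM) prestimulation, then 48 h chemical exposure at 0.1% DMSO.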

[8] = STM_H9_OrnithineISnorm_perc: Stemina devTOX quickPredict H9 human embryonic stem cell (hESC)-based Assay for Ornithine (ORN) Metabolite Biomarker, Normalized (AID 2283712; active means hit-call score of the fitted dose curve at least 0.9, where 1 is the maximum; inactive means score below 0.9;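 further: ornithine released into spent medium during last day measured by mass spectrometry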)
In short: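 Cells: undifferentiated H9 hESC. Dosing: 72 h, media replaced every 24 h. Sample: final 24-h conditioned media, 40% acetonitrile. Read: UPLC-HRMS ornithine area vs 13C standard, % DMSO control.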

[9] = STM_H9_CystineISnorm_perc: Stemina devTOX quickPredict H9 human embryonic stem cell (hESC)-based Assay for Cystine (CYSS) Metabolite Biomarker, Normalized (AID 2283713; active means hit-call score of the fitted dose curve at least 0.9, where 1 is the maximum; inactive means score below 0.9)
In short: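 Secreted cystine was measured by UPLC-HRMS in H9 hESC medium after 72h compound exposure with 24-hourly replenishment. Values are standard-normalized areas relative to 0.1% DMSO.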

[10] = test system: Thyroperoxidase (TPO), gene 445522; test: CCTE_Simmons_GUA_TPO: CCTE's Guaiacol Assay for Thyroperoxidase (TPO) Inhibition, Simmons Lab (AID 2283750)
In short: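 Porcine thyroid microsomes (25 ug) in 200mM potassium phosphate, preincubated 30 s at 37C with compound (8 concentrations, 5 nM–87.5 uM) and 35mM guaiacol; 1mM H2O2 starts reaction. Absorbance change at 450nm over first 80 s; loss of signal versus DMSO, three replicates.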

Measured: AC50

CCN(CC)C(=O)c1cc(S(=O)(=O)Cc2ccccc2)c(N2CCC(c3ccccc3)CC2)cc1N(CC)CCN(C)C
active: [3] 20.7 µM | [4] 17.2 µM
inactive: [1] | [2]

O=C1CCC(C2CCCCC2)CC1
inactive: [5] | [1] | [4]
active: [6] 43.8 µM | [3] 60.4 µM

C[C@]12CC[C@@H]3c4ccc(O)cc4CC[C@H]3[C@@H]1CCC2=O
inactive: [1] | [3] | [7] | [4]

CC(=O)N1CCN(c2ccc(OC[C@H]3CO[C@](Cn4ccnc4)(c4ccc(Cl)cc4Cl)O3)cc2)CC1
active: [5] 19.2 µM | [6] 1.26 µM | [3] 14.3 µM | [8] 8.18 µM | [9] 1.58 µM
inactive: [1] | [7] | [4]

NC(=O)c1nc(-c2cccc(-c3cc(F)ccc3OCC(F)(F)C(F)(F)F)c2)n[nH]1
active: [1] 26.6 µM | [3] 1.08 µM | [9] 3.59 µM | [4] 30.9 µM
inactive: [8] | [7]

C[C@]12CC[C@@H]3c4ccc(O)cc4CC[C@H]3[C@@H]1CC[C@H]2O
inactive: [6] | [1] | [2] | [7] | [4]
active: [5] 4.06 µM | [3] 15 µM

CN(C[C@@H](CC[N+]12CCC(C3CCCCC3)(CC1)CC2)c1ccc(Cl)c(Cl)c1)C(=O)c1cc(C(F)(F)F)cc(C(F)(F)F)c1
inactive: [1]
active: [5] 43.8 µM | [6] 9.54 µM | [3] 4.91 µM | [8] 7.48 µM | [9] 16.4 µM | [4] 46.9 µM

CN(C)c1ccc(C(=C2C=CC(=[N+](C)C)C=C2)c2ccc(N(C)C)cc2)cc1
active: [5] 15.9 µM | [6] 0.955 µM | [3] 0.477 µM | [8] 0.592 µM | [9] 0.817 µM | [4] 1.66 µM
inactive: [1]

CCCCCCCCOC(=O)c1cc(O)c(O)c(O)c1
active: [5] 0.921 µM | [6] 7.69 µM | [3] 1.43 µM | [8] 2.13 µM | [9] 2.47 µM | [4] 9.16 µM
inactive: [1] | [7]

CC(C)(C)c1csc(-c2cc3cc(OCc4ccccc4CC(=O)O)ccc3o2)n1
active: [5] 43.8 µM | [6] 22.4 µM | [3] 1.71 µM | [4] 27.1 µM
inactive: [1] | [2]

CCOC(=O)O[C@H](C)OC(=O)c1ccc2c(c1)cc(C(=O)NC1CCN(C(C)C)CC1)n2Cc1cc(-c2ccc(Cl)s2)on1
inactive: [1] | [8] | [9]
active: [5] 9.93 µM | [6] 2.11 µM | [3] 4.27 µM | [4] 34.8 µM

NCc1cccc(C2CCN(C(=O)c3ccc(C#Cc4ccccc4F)o3)CC2)c1
inactive: [5] | [1]
active: [6] 9.98 µM | [3] 14.5 µM | [4] 31.6 µM

COc1cccc([C@H](O)C2CCN(CCc3ccc(F)cc3)CC2)c1OC
inactive: [1] | [8] | [7] | [4]
active: [3] 124 µM | [9] 6.34 µM

O=C(Nc1ccc(Cl)cc1)Nc1ccc(Cl)c(Cl)c1
inactive: [1] | [9] | [7] | [4]
active: [5] 18.9 µM | [6] 1.73 µM | [3] 5.19 µM | [8] 0.000976 µM

COc1ccc2cc(S(=O)(=O)N[C@H](CC(=O)N[C@H](Cc3ccc(CN4[C@H](C)CCC[C@@H]4C)cc3)C(=O)N(C)C(C)C)c3ccc4c(c3)OCO4)ccc2c1
active: [3] 52.9 µM | [8] 18.4 µM | [9] 22.6 µM
inactive: [1] | [4]

CO[C@H]1/C=C/O[C@@]2(C)Oc3c(C)c(O)c4c(O)c(c(/C=N/N5CCN(C)CC5)c(O)c4c3C2=O)NC(=O)/C(C)=C\C=C\[C@H](C)[C@H](O)[C@@H](C)[C@@H](O)[C@@H](C)[C@H](OC(C)=O)[C@@H]1C
inactive: [6] | [1] | [8] | [7] | [4]
active: [5] 3.3 µM | [9] 3.27 µM

O=C1O[C@H]([C@@H](O)CO)C(O)=C1O
active: [5] 43.8 µM
inactive: [6] | [1] | [3] | [4]

Oc1ccc2ccccc2c1
inactive: [6] | [7]
active: [5] 3.13 µM | [1] 33.6 µM | [3] 57.1 µM | [4] 36.6 µM | [10] 72.8 µM

Clc1cc(Cl)c2c(c1)N=C1CCCCCN1C2
inactive: [8] | [9] | [7]
active: [1] 15.7 µM | [3] 12.2 µM | [4] 18 µM

CCCCOC(=O)c1ccc(O)cc1
active: [1] 49.3 µM | [3] 5.07 µM | [8] 42.3 µM | [4] 41 µM
inactive: [9] | [7]

Cc1ccc2oc(CN(Cc3ccccc3)C(=O)Nc3c(F)cc(F)cc3F)c(-c3ccc(Cl)cc3)c2c1
inactive: [1] | [3] | [7] | [4]

Cc1c2ccccc2c(C)c2c1ccc1ccccc12
inactive: [5] | [1] | [8] | [7]
active: [6] 17.2 µM | [3] 4.42 µM | [9] 5 µM | [4] 8.83 µM | [10] 146 µM
